This is one part of a sample in which the strongest signals are shown more often than they occur.
What was measured:
Assay in all cases: glycan array binding signal (z-score within array); higher = stronger binding
Conditions in all cases: glycan notation: IUPAC condensed, linker removed
[1] = molecular target: Fuc(a1-2)Gal(b1-3)GlcNAc(b1-3)GalNAc
Outline: (§1)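 Glycan array data were curated from 3228 arrays in the Consortium for Functional Glycomics database and kept only where the protein sequence was available. Glycan names were converted to IUPAC-condensed notation, and columns mapping to the same glycan were averaged. The binding signal is a within-array Z-score, averaged across arrays of the same protein sequence at different concentrations or buffers and across linkers. Negative Z-scores can be read as non-binding.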

Fuc(a1-2)Gal(b1-4)Glc = molecular target: Fuc(a1-2)Gal(b1-4)Glc
Outline: as §1

[2] = molecular target: Fuc(a1-2)Gal(b1-4)GlcNAc(b1-2)[Fuc(a1-2)Gal(b1-4)GlcNAc(b1-4)]Man(a1-3)[Fuc(a1-2)Gal(b1-4)GlcNAc(b1-2)Man(a1-6)]Man(b1-4)GlcNAc(b1-4)GlcNAc
Outline: as §1

[3] = molecular target: Fuc(a1-2)Gal(b1-4)GlcNAc(b1-3)GalNAc
Outline: as §1

[4] = molecular target: Fuc(a1-2)Gal(b1-4)GlcNAc(b1-3)[Fuc(a1-3)[Gal(b1-4)]GlcNAc(b1-6)]Gal(b1-4)Glc
Outline: as §1

[5] = molecular target: Fuc(a1-2)Gal(b1-4)[Fuc(a1-3)]GlcNAc(b1-2)[Fuc(a1-2)Gal(b1-4)[Fuc(a1-3)]GlcNAc(b1-4)]Man(a1-3)[Fuc(a1-2)Gal(b1-4)[Fuc(a1-3)]GlcNAc(b1-2)Man(a1-6)]Man(b1-4)GlcNAc(b1-4)GlcNAc
Outline: as §1

[6] = molecular target: Fuc(a1-2)[Gal(a1-3)]Gal(b1-4)GlcNAc(b1-2)Man(a1-3)[Fuc(a1-2)[Gal(a1-3)]Gal(b1-4)GlcNAc(b1-2)Man(a1-6)]Man(b1-4)GlcNAc(b1-4)GlcNAc
Outline: as §1

[7] = molecular target: Fuc(a1-2)[GalNAc(a1-3)]Gal(b1-3)GlcNAc
Outline: as §1

[8] = molecular target: Fuc(a1-2)[GalNAc(a1-3)]Gal(b1-3)GlcNAc(b1-6)GalNAc
Outline: as §1

[9] = molecular target: Fuc(a1-2)[GalNAc(a1-3)]Gal(b1-4)GlcNAc(b1-2)Man(a1-3)[Fuc(a1-2)[GalNAc(a1-3)]Gal(b1-4)GlcNAc(b1-2)Man(a1-6)]Man(b1-4)GlcNAc(b1-4)GlcNAc
Outline: as §1

[10] = molecular target: Fuc(a1-2)[GalNAc(a1-3)]Gal(b1-4)GlcNAc(b1-6)GalNAc
Outline: as §1

[11] = molecular target: Fuc(a1-3)[Gal(b1-4)]GlcNAc(b1-3)GalNAc
Outline: as §1

Fuc(a1-4)GlcNAc = molecular target: Fuc(a1-4)GlcNAc
Outline: as §1

Gal(a1-3)Gal(b1-4)GlcNAc = molecular target: Gal(a1-3)Gal(b1-4)GlcNAc
Outline: as §1

Gal(b1-2)Gal = molecular target: Gal(b1-2)Gal
Outline: as §1

Gal(b1-3)Gal = molecular target: Gal(b1-3)Gal
Outline: as §1

[12] = molecular target: Gal(b1-3)GalNAc(b1-4)Gal(b1-4)Glc
Outline: as §1

[13] = molecular target: Gal(b1-3)GlcNAc(a1-6)Gal(b1-4)GlcNAc
Outline: as §1

[14] = molecular target: Gal(b1-3)GlcNAc(b1-3)Gal(b1-3)GlcNAc
Outline: as §1

[15] = molecular target: Gal(b1-3)GlcNAc(b1-3)Gal(b1-4)[Fuc(a1-3)]GlcNAc(b1-6)[Gal(b1-3)GlcNAc(b1-3)]Gal(b1-4)Glc
Outline: as §1

[16] = molecular target: Gal(b1-3)[Fuc(a1-4)]GlcNAc(b1-6)GalNAc
Outline: as §1

[17] = molecular target: Gal(b1-4)GlcNAc(b1-3)Gal(b1-4)GlcNAc(b1-2)[Gal(b1-4)GlcNAc(b1-3)Gal(b1-4)GlcNAc(b1-6)]Man(a1-6)[Gal(b1-4)GlcNAc(b1-3)Gal(b1-4)GlcNAc(b1-2)Man(a1-3)]Man(b1-4)GlcNAc(b1-4)GlcNAc
Outline: as §1

[18] = molecular target: Gal(b1-4)GlcNAc(b1-3)Gal(b1-4)GlcNAc(b1-3)Gal(b1-4)GlcNAc(b1-2)Man(a1-3)[Gal(b1-4)GlcNAc(b1-3)Gal(b1-4)GlcNAc(b1-3)Gal(b1-4)GlcNAc(b1-2)Man(a1-6)]Man(b1-4)GlcNAc(b1-4)GlcNAc
Outline: as §1

[19] = molecular target: Gal(b1-4)GlcNAc(b1-3)Gal(b1-4)GlcNAc(b1-3)Gal(b1-4)GlcNAc(b1-3)Gal(b1-4)GlcNAc(b1-3)Gal(b1-4)GlcNAc(b1-2)Man(a1-3)[Gal(b1-4)GlcNAc(b1-3)Gal(b1-4)GlcNAc(b1-3)Gal(b1-4)GlcNAc(b1-3)Gal(b1-4)GlcNAc(b1-3)Gal(b1-4)GlcNAc(b1-2)Man(a1-6)]Man(b1-4)GlcNAc(b1-4)GlcNAc
Outline: as §1

[20] = molecular target: Gal(b1-4)GlcNAc(b1-3)Gal(b1-4)GlcNAc(b1-3)Gal(b1-4)GlcNAc(b1-3)Gal(b1-4)GlcNAc(b1-3)Gal(b1-4)GlcNAc(b1-2)[Gal(b1-4)GlcNAc(b1-3)Gal(b1-4)GlcNAc(b1-3)Gal(b1-4)GlcNAc(b1-3)Gal(b1-4)GlcNAc(b1-3)Gal(b1-4)GlcNAc(b1-6)]Man(a1-6)[Gal(b1-4)GlcNAc(b1-3)Gal(b1-4)GlcNAc(b1-3)Gal(b1-4)GlcNAc(b1-3)Gal(b1-4)GlcNAc(b1-3)Gal(b1-4)GlcNAc(b1-2)Man(a1-3)]Man(b1-4)GlcNAc(b1-4)[Fuc(a1-6)]GlcNAc
Outline: as §1

[21] = molecular target: Gal3S(b1-4)[Fuc(a1-3)]GlcNAc
Outline: as §1

Gal3S6S(b1-4)GlcNAc6S = molecular target: Gal3S6S(b1-4)GlcNAc6S
Outline: as §1

GalNAc(a1-3)Gal = molecular target: GalNAc(a1-3)Gal
Outline: as §1

B1: PkBDPgamma (Plasmodium knowlesi) (protein)
chain: SAINQIFLQNNVMDKCNDKRKRGERDWDCPTEKDVCIPDRRYQLCMMEITNLVDTDTHFHSDIIFRKSYSRRRLIYDVGGRGDLLLKKYNNVYSEDLCKDIKWSLQDFGDIIMGTDMEGIGYSLVVQNNLRSIFGTGTSAELDRKKWWNDHKKDIWKAMILSVKEKNRYSAWNCKEDVQIKVEPQIYRWIREWGRDYMSEFREQRRKLNEKCEDKLYYSTMLICTLPPCNNACKSYDEWITGKKKQWDVLSTKFSSVKKAQKIETENIARAYDILKQELNGFNEVTFENEINKRDKLYNYFCVCIVQEARKNTQENVKNVGSGVESKAPSSNPINEAVKSSSGEGKVQEDSAHRSVNEGEGKSSTNEADPGSQPGAAASGGGSGGGTGGGVDLAPQMLRELQETNAALQDVRELLRQQVKEITFLKNTVMECDACGGPLDRNLPPLAPLGPTGGWSHPQFEK
[1]
  glycan array binding signal (z-score): 0.928
Fuc(a1-2)Gal(b1-4)Glc
  glycan array binding signal (z-score): -0.028
[2]
  glycan array binding signal (z-score): -0.391
[3]
  glycan array binding signal (z-score): 1.14
[4]
  glycan array binding signal (z-score): -0.305
[5]
  glycan array binding signal (z-score): 0.541
[6]
  glycan array binding signal (z-score): 0.37
[7]
  glycan array binding signal (z-score): 0.388
[8]
  glycan array binding signal (z-score): -0.403
[9]
  glycan array binding signal (z-score): 0.106
[10]
  glycan array binding signal (z-score): -0.264
[11]
  glycan array binding signal (z-score): 0.185
Fuc(a1-4)GlcNAc
  glycan array binding signal (z-score): -0.191
Gal(a1-3)Gal(b1-4)GlcNAc
  glycan array binding signal (z-score): -0.331
Gal(b1-2)Gal
  glycan array binding signal (z-score): -0.181
Gal(b1-3)Gal
  glycan array binding signal (z-score): 0.074
[12]
  glycan array binding signal (z-score): 0.593
[13]
  glycan array binding signal (z-score): -0.036
[14]
  glycan array binding signal (z-score): -0.37
[15]
  glycan array binding signal (z-score): -0.308
[16]
  glycan array binding signal (z-score): -0.142
[17]
  glycan array binding signal (z-score): 0.897
[18]
  glycan array binding signal (z-score): 0.866
[19]
  glycan array binding signal (z-score): 1.25
[20]
  glycan array binding signal (z-score): 0.939
[21]
  glycan array binding signal (z-score): -0.081
Gal3S6S(b1-4)GlcNAc6S
  glycan array binding signal (z-score): -0.041
GalNAc(a1-3)Gal
  glycan array binding signal (z-score): -0.429

Source: the supplement of paper PMC8728848
